Source: PubChem (National Center for Advancing Translational Sciences (NCATS))
HT1080 IDH1KD tx – kills HT-1080 cells with IDH1 knockdown | HT-1080 IDH1 knockdown viability, ATP luminescence, 48 h | Potency, µM (series often up to 46.1 µM), most hits filed as cytotoxic | 360,000 tested, 2% active | AID 686971
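Viability of IDH1-knockdown HT-1080 fibrosarcoma cells was assessed by CellTiter-Glo after 48 h at 37 °C with titrated compound; concentration-effect curves were classified by fit quality and response size.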
TDP1 cell noCPT – qHTS for Inhibitors of human tyrosyl-DNA phosphodiesterase 1 (TDP1): qHTS in cells in absence of CPT. DT40 Tdp1-/- hTDP1 cells, no CPT, ATP luminescence, 48 h. Potency, µM (doses to about 46.2 µM), most hits filed as inhibitors. AID 686978, 2013. 420,000 tested, 15% active; note: nearly all actives have a fitted effect of over 55% in size
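No-CPT arm: Tdp1-/-;hTDP1 DT40 cells (400/well) plus compounds, incubated ≥48 hr at 37 °C. Readout CellTiter-Glo luminescence.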
ELG1 DNA repair – blocks ELG1-dependent DNA repair in HEK293T cells; Potency, µM (highest dose often 46.1 µM), most hits filed as inhibitors; AID 504467; HEK293T ELG1-luciferase reporter, luminescence, 16 h; DNA damage induced by 5-fluorouridine; 330,000 tested, 2.3% active; note: nearly all actives have a fitted effect of over 55% in size
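Quantitative HTS, concentration-response format. 2,000 cells/well co-treated with 5-fluorouridine and compound, 16 hr in 5% CO2 at 37 °C; ONE-Glo luminescence read after 30 min.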
TDP1 cell CPT – DT40-hTDP1 cell growth loss with CPT. chicken DT40 Tdp1-/-;hTDP1 cells + 20 nM CPT, ATP luminescence, 48 h. 420,000 tested, 12% active. Potency, µM (titrated, usually from 46.2 µM), usual class: inhibitors. AID 686979; note: nearly all actives have a fitted effect of over 55% in size
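Chicken DT40 Tdp1-/- cells complemented with human TDP1, 400 cells/well, exposed to compounds plus 20 nM camptothecin for at least 48 h at 37 C; viability read as ATP content by CellTiter-Glo luminescence.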
IL-1B inflam inh – inhibitors of inflammasome signaling (IL-1 beta secretion); 360,000 tested, 4.7% active; AID 743279; THP-1 LPS/ATP IL-1B secretion, AlphaLISA, 16 h; stronger effect = lower value; activity change, % at 57.5 µM; in the data active = activity change below about -50%; inconclusive = mostly about -30% to -49%
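THP-1 cells pretreated 1 hr with compounds (up to 57.5 uM final), then stimulated with LPS (250 ng/mL final) plus ATP (1.25 mM final); secreted IL-1B measured by AlphaLISA after 16 hr, decreased signal indicating inhibition.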
HT1080NT lethal – kills 2HG-producing HT-1080-NT fibrosarcoma cells; HT-1080-NT fibrosarcoma viability, CellTiter-Glo ATP luminescence, 48 h; Potency, µM (top dose mostly 46.1 µM), actives largely listed as cytotoxic; 360,000 tested, 1.6% active;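 note: NT is the 2HG producing partner of a matched IDH1 knockdown line; nearly all actives have a fitted effect of over 55% in size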
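A 48-hour cytotoxicity screen used HT-1080-NT cells plated 2 hours before compound delivery. ATP-based CellTiter-Glo luminescence measured viability, normalized to DMSO and no-cell controls.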
Each line names hits and unclear results; the compound was inactive in the other large screens. Rows were chosen to be rich in hits. Some 19% of all compounds tested hit in one or more screens of this group. Unless noted, calls come from the whole dose curve; as a rule, active = well fitted curve in the direction sought with a large enough effect; inconclusive = small, poorly fitted or top-dose-only effect, or another doubt; inactive = no such curve, though single readings can be large; an effect the other way counts as inactive or inconclusive.

Cc1ccc(OCCCC(=O)Nc2ccc(N3CCOCC3)cc2)c(C)c1	HT1080NT lethal inconclusive
O=S1(=O)CCO[C@H]2Cc3ccccc3[C@H]2N1Cc1ccc(Cl)cc1	TDP1 cell noCPT inconclusive, TDP1 cell CPT inconclusive
O=C(CNC(=O)c1ccc(Cl)c([N+](=O)[O-])c1)OCN1C(=O)c2ccccc2C1=O	none
Cc1cc2c(c(-c3cnccn3)c1)OC(CNC(=O)c1c(F)cccc1Cl)C2 (stereo not drawn)	TDP1 cell noCPT inconclusive (no result: HT1080 IDH1KD tx, ELG1 DNA repair, IL-1B inflam inh, HT1080NT lethal)
CC[C@H](C)[C@@H]1OC(=O)[C@@H](C)[C@@H](CC)NC(=O)[C@H](C)N(C)C(=O)C(C)(C)C(=O)C(C)NC(=O)[C@H](Cc2ccccc2)N(C)C(=O)[C@H](C(C)C)N(C)C(=O)CNC(=O)[C@H](CC(C)C)N(C)C(=O)CNC1=O (stereo partly drawn)	HT1080 IDH1KD tx 0.92µM, TDP1 cell noCPT 0.184µM, TDP1 cell CPT 0.13µM, HT1080NT lethal 1.3µM (no result: ELG1 DNA repair)
Cc1ccc(NC2=C(NC(=O)c3ccccc3)C(=O)c3ccccc3C2=O)cc1Cl	TDP1 cell noCPT 20.6µM, ELG1 DNA repair inconclusive, TDP1 cell CPT 8.2µM, IL-1B inflam inh inconclusive
C=CCCC(=O)Nc1nc(C)c(-c2csc(Nc3cc(OC)ccc3OC)n2)s1	HT1080 IDH1KD tx 7.3µM, TDP1 cell noCPT 2.6µM, ELG1 DNA repair 7.3µM, TDP1 cell CPT 2.6µM, HT1080NT lethal 7.3µM
CCc1ccc(NC(=O)COC(=O)/C=C/c2c(C)nn(C3CCS(=O)(=O)C3)c2Cl)cc1 (stereo not drawn)	none
O=C(O)COc1ccc2c(-c3ccccc3)cc(=O)oc2c1	none
CC(C)CCOc1ccc(C(=O)N2CCCC2C(=O)O)cc1 (stereo not drawn)	none
O=C(Nc1cnn(Cc2c(Cl)cccc2Cl)c1)c1ccc([N+](=O)[O-])cc1	TDP1 cell noCPT 16.4µM, ELG1 DNA repair inconclusive, TDP1 cell CPT inconclusive
COc1ccc(C(=O)N2CCN(c3nc4cc(C)cc(C)c4cc3C#N)CC2)cc1	TDP1 cell noCPT 18.4µM, TDP1 cell CPT inconclusive (no result: ELG1 DNA repair)
COc1ccc(CNC(=O)c2ccccc2C(=O)O)cc1	none
O=C(NCc1ccccc1)c1onc(CSc2ccc(F)cc2)c1C(=O)NCc1ccccc1	TDP1 cell noCPT inconclusive, TDP1 cell CPT 18.4µM (no result: ELG1 DNA repair)
Cc1cc(C)cc(-n2c(N)c(C(=O)Nc3c(C)n(C)n(-c4ccccc4)c3=O)c3nc4ccccc4nc32)c1	HT1080 IDH1KD tx inconclusive, TDP1 cell noCPT 8.2µM, ELG1 DNA repair inconclusive, TDP1 cell CPT 7.3µM
CCn1c(C)c(C2N3CC4(C)CN2CC(CC)(C3)C4=O)c2ccccc21 (stereo not drawn)	TDP1 cell noCPT inconclusive (no result: HT1080 IDH1KD tx, ELG1 DNA repair, IL-1B inflam inh, HT1080NT lethal)
Cc1ccc(C)c(NC(=O)n2ncc3cc(Cl)ccc32)c1	none (no result: HT1080 IDH1KD tx, ELG1 DNA repair, IL-1B inflam inh, HT1080NT lethal)
COc1ccccc1OC(C)C(=O)Nc1ccc(-c2nc3ccccc3s2)cc1 (stereo not drawn)	TDP1 cell noCPT inconclusive (no result: HT1080 IDH1KD tx, ELG1 DNA repair, IL-1B inflam inh, HT1080NT lethal)
CC(C)(C)NC(=O)CSC(=Nc1ccc(F)cc1)NC#N	TDP1 cell noCPT inconclusive, IL-1B inflam inh -96.9
CC(OC(=O)c1cc2sccc2n1C)C(=O)NCCc1ccccc1 (stereo not drawn)	HT1080 IDH1KD tx inconclusive, TDP1 cell noCPT 18µM, ELG1 DNA repair inconclusive, TDP1 cell CPT 15µM, HT1080NT lethal inconclusive
CCC1CCCCN1S(=O)(=O)c1cc2c3c(c1)CC(=O)N3CCC2 (stereo not drawn)	none (no result: HT1080 IDH1KD tx, ELG1 DNA repair, IL-1B inflam inh, HT1080NT lethal)
COc1ccccc1CN(C)C(=O)c1cc(S(=O)(=O)N2CCCCCC2)ccc1OC	TDP1 cell noCPT inconclusive, TDP1 cell CPT inconclusive (no result: ELG1 DNA repair)
CC1CN(C(=S)SCC(=O)c2ccc(Cl)cc2)CC(C)O1 (stereo not drawn)	TDP1 cell noCPT 2.6µM, TDP1 cell CPT 4.1µM
O=C(COc1ccc(S(=O)(=O)NC2CCCCC2)cc1)N1CCN(c2cccc(Cl)c2)CC1	HT1080 IDH1KD tx inconclusive, TDP1 cell noCPT 16.4µM, ELG1 DNA repair inconclusive, TDP1 cell CPT inconclusive
Cc1ccc(-c2c3c(=O)n(C)c(=O)n(C)c3cn2Cc2ccccc2)cc1	TDP1 cell noCPT inconclusive, TDP1 cell CPT inconclusive
O=S(=O)(NCCc1nnc2ccc(SCc3cccc(Cl)c3)nn12)c1ccccc1	TDP1 cell noCPT 18.4µM, TDP1 cell CPT 14.6µM (no result: HT1080 IDH1KD tx, ELG1 DNA repair, IL-1B inflam inh, HT1080NT lethal)
